Source: PubChem (National Center for Advancing Translational Sciences (NCATS))
A selection: hits, their analogues and other compounds. The true share with any hit is near 1.7%.
RXFP1 antagonist: blocks the human relaxin receptor RXFP1; Q9HBX9; HEK293-RXFP1, relaxin-stimulated cAMP HTRF, 30 min; stronger effect = lower value; activity change, negative = inhibition, % at 57.5 µM; hit rate 0.59% among 350,000; AID 1259400;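 active = activity change of -60% or lower, but not beyond a set lower limit; inconclusive = change between -60% and -40%, or beyond the set limit; inactive = change above -40%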
KCNH2 3.1 inh: KCNH2 3.1 (human) potassium channel inhibition | hit rate 0.95% among 340,000 | activity change, % (tested at about 1.8 µM) | U2OS KCNH2 3.1, thallium flux FluxOr; stronger effect = lower value;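 active = maximum activity change below -70%; inconclusive = maximum activity change from -70% to -50%; inactive = maximum activity change above -50%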;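 also: thallium influx rate constant from kinetic fluorescence after stimulation buffer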
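Thallium flux read-out: FluxOr dye with Red40 quencher in HBSS/HEPES, 45 min at RT. Rate constants from kinetic reads were normalized to positive and negative DMSO controls. Cells: U2OS virally expressing the 3.1 isoform.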
RXFP1 ag: activates the human relaxin receptor RXFP1. Potency, µM (series often up to 57.5 µM), most hits filed as activators. AID 2676. hit rate 0.3% among 370,000. HEK293T-RXFP1 cAMP TR-FRET, 30 min; response scale: percent of porcine relaxin response, buffer zero. Q9HBX9; active = well fitted activation curve with a large enough effect; inconclusive = small, poorly fitted or top-dose-only effect; also: nearly all actives have a fitted effect of over 60% in size
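cAMP rise read by TR-FRET after 30 min, 37C compound exposure (up to 58 uM) in RXFP1-transfected HEK293 cells with Ro 20174 present. EC50 from Hill-equation fits, with 29 nM porcine relaxin as 100% and buffer as basal.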
pAkt inh: blocks phosphorylation of Akt; activity change, % for hits at 50 µM; hit rate 0.32% among 360,000; Neuro2A IGF-stimulated pAkt S473 HTRF, 20 min; stronger effect = lower value; in the data active = activity change below about -80%; inconclusive = mostly about -51% to -80%
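Single-point screen (50 µM final compound) in Neuro2A cells stimulated 20 min with 6 nM IGF at 37 deg C. After lysis, Ser473-phosphorylated Akt read by HTRF (ex 330 nm, em 615/665 nm) as the 665/615 ratio.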
KCNH2 WT inh: inhibitors of human wildtype KCNH2 potassium channel. activity change, % at 1.84 µM. U2OS, BacMam KCNH2, thallium flux FluxOr; stronger effect = lower value. AID 720551. hit rate 0.37% among 340,000;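 active = maximum activity change below -70%; inconclusive = maximum activity change between -70% and -50%; inactive = maximum activity change above -50%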
Target sequence (Q12809 whole entry, looked up): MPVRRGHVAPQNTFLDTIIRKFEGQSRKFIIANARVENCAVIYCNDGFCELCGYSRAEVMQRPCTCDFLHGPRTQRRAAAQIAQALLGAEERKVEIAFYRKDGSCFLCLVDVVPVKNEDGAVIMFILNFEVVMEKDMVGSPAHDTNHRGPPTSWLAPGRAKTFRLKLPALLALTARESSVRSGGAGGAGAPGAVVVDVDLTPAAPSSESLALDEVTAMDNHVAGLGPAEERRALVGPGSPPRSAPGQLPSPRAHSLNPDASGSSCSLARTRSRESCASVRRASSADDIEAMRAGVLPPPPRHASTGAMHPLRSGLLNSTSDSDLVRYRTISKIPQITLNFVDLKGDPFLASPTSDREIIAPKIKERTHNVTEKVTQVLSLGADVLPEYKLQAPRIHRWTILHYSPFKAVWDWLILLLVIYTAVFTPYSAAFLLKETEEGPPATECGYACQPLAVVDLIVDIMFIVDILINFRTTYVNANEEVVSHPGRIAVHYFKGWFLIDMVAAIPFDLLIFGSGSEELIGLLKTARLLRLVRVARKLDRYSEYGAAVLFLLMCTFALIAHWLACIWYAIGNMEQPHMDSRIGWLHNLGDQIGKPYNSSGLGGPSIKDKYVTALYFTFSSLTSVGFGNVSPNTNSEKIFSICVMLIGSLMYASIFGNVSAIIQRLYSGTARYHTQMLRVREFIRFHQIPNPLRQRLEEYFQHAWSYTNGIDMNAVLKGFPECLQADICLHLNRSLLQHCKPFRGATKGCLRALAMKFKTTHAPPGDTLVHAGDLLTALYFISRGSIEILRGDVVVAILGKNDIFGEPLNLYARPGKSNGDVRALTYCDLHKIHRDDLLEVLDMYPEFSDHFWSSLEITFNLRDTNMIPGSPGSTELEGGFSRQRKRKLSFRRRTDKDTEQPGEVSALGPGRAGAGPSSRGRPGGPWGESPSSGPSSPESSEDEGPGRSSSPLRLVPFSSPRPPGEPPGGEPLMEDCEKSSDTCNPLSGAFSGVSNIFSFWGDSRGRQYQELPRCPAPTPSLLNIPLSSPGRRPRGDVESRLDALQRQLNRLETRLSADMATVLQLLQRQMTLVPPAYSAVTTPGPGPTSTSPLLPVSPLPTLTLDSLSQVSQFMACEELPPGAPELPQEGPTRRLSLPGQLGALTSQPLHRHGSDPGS
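U2OS cells were transduced with wild-type KCNH2 virus (2.03 x 10^8 / mL) for 4 h at room temperature, then cultured overnight at 37 C. Thallium flux was read with FluxOr dye. Rate constants were normalized to DMSO controls.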
Each line names hits and unclear results; the compound was inactive in the other large screens.

CN(C/C=C/c1ccccc1)Cc1cccc2ccccc12	RXFP1 antagonist -69.2, KCNH2 3.1 inh -94.5
CN(C)S(=O)(=O)c1ccc(C(=O)NC(=O)CSc2ccccc2)cc1	none
CCNC(=O)C1(C)CCCN1Cc1cccc(C(F)(F)F)c1 (stereo not drawn)	none (no result: RXFP1 antagonist, KCNH2 3.1 inh, RXFP1 ag, KCNH2 WT inh)
CC(C)Cn1c(SCC(=O)c2c(N)n(C)c(=O)n(C)c2=O)nc2ccccc21	KCNH2 WT inh -116.1
CN(N=Nc1ccc([N+](=O)[O-])cc1)c1ccccc1	none
c1cncc(-c2ccc3ncnc(NCc4cccs4)c3c2)c1	none (no result: RXFP1 antagonist, KCNH2 3.1 inh, pAkt inh, KCNH2 WT inh)
COCCn1c(SCC(=O)NCc2ccc3c(c2)OCO3)nnc1-c1c[nH]c2ccccc12	KCNH2 3.1 inh -215.3, KCNH2 WT inh -149.2
CC(C)(C)c1ccc(C(=O)OCC(=O)NC2CC2)cc1	none
CCc1cc(C=NC2CCCCC2)c(O)s1	KCNH2 WT inh -135.3
O=C(CN1CCN(Cc2ccc(F)cc2)CC1)Nc1nc2ccccc2s1	KCNH2 3.1 inh -74
COC(=O)C1=CN(c2ccc(F)cc2)C=C(C(=O)OC)C1c1cccc([N+](=O)[O-])c1	none
O=C(O)Cc1sc(Nc2ccc(F)cc2)nc1-c1cccs1	none
CCOC(=O)c1c(NC(=O)/C=C/c2ccc3c(c2)OCO3)sc(C)c1C	none (no result: RXFP1 antagonist, KCNH2 3.1 inh, pAkt inh, KCNH2 WT inh)
COCCNC(=O)c1ccc(Cn2c(=S)[nH]c3cc4c(cc3c2=O)OCO4)cc1	RXFP1 antagonist -103.9
CCOc1ncccc1C(=O)Nc1cc(C(F)(F)F)ccc1N1CCOCC1	none
Cn1ncc([N+](=O)[O-])c1C(=O)Nc1ccc(-c2nc3ccccc3[nH]2)cc1	none
Cc1ccc(CNC(=O)CCCn2nc(C)n3ccnc3c2=O)cc1	RXFP1 ag 15.8µM
COc1ccc(CNC(=O)c2cc(-c3ccc(OC)c(OC)c3)on2)cc1	none
Cc1ccc2c(c1)-c1cc(C)nn1C(c1sccc1C)N2 (stereo not drawn)	KCNH2 WT inh -155
COc1cccc(C(=O)C2CCCN(Cc3cccn3-c3ccccn3)C2)c1 (stereo not drawn)	KCNH2 3.1 inh -101, KCNH2 WT inh inconclusive
COc1ccc(NC(=O)c2cc(-c3ccc(OC)c(OC)c3)on2)cc1OC	pAkt inh -88%
CC1(C)CC(NC(=O)COc2ccc3ccccc3c2)CC(C)(C)N1	pAkt inh -115.1%
CN(C(=O)COC(=O)C12CC3CC(CC(Cl)(C3)C1)C2)c1ccccc1	none (no result: RXFP1 ag)
COc1ccc(NC(=O)CN(C)C(=O)CC2CCCC2)cc1	RXFP1 antagonist -74.4
O=c1cc2c(nn1Cc1cccc(Cl)c1)-c1ccccc1CC2	none
O=C(O)c1nc(NCc2ccccc2)ncc1Cl	none (no result: KCNH2 WT inh)
Cc1ccc(NC(=S)N/N=C2/CCCCc3ccccc32)cc1	RXFP1 antagonist -61.4
CCOC(=O)c1cc2sccc2n1CCCN1C(=O)c2ccccc2C1=O	none
COC(=O)c1c(NC(=O)/C=C/c2ccc3c(c2)OCO3)sc(C)c1C	KCNH2 WT inh -72.0
O=C(NCCCn1ccnc1)/C(=C\c1cccs1)NC(=O)c1ccccc1	none (no result: RXFP1 antagonist)
CCOc1ccc2nc(Cl)c(C3CC(c4ccco4)=NN3S(=O)(=O)c3ccccc3)cc2c1 (stereo not drawn)	KCNH2 3.1 inh -70.9
O=C(NCCCn1ccnc1)/C(=C/c1cccs1)NC(=O)c1ccco1	none
COC(=O)c1ccc(Nc2cc(C)nc(-c3ccccc3O)n2)cc1	pAkt inh -86%
COC(=O)[C@@]12C[C@@H](CC(=O)NCc3cccs3)C(=O)N(CCc3ccc(OC)c(OC)c3)C1=CCC(C)(C)C2	none (no result: RXFP1 antagonist, KCNH2 3.1 inh, RXFP1 ag, KCNH2 WT inh)
Cn1c(=O)c2c(ncn2CC(=O)Nc2nc3ccc(F)cc3s2)n(C)c1=O	pAkt inh -122%
Cc1ccc(C(=O)N2CCN(S(=O)(=O)c3ccccc3)CC2)cc1	none
COc1cc(C(=O)NCC(=O)N2CCN(S(=O)(=O)c3ccccc3)CC2)cc(OC)c1OC	RXFP1 antagonist -64
COc1ccc(S(=O)(=O)CCC(=O)N2CCN(c3ccc([N+](=O)[O-])cc3)CC2)cc1	KCNH2 3.1 inh inconclusive
CC(C)C[C@H]1CN(CCCC[C@@H]2CNC(=O)C(=O)N2Cc2ccccc2)C(=O)C(=O)N1CC1CCCCC1	none (no result: RXFP1 antagonist, KCNH2 3.1 inh, RXFP1 ag, KCNH2 WT inh)
Cc1cc(C)nc(SCc2nnc(SCC(=O)Nc3ccc(C)c(C)c3)n2Cc2ccco2)n1	pAkt inh -109.7%
COc1ccc(C(=O)Sc2ccc(C)cc2)cc1OC	none
CC[C@]12CCCN3CCc4c(n(c5ccccc45)[C@@](O)(C(=O)OC)C1)[C@@H]32	KCNH2 3.1 inh -103
C=C1N(C)c2cc([N+](=O)[O-])c(N)cc2C1(C)C	RXFP1 antagonist -71.0
CC(C)(CO)NCc1ccc(Br)cc1	none
COc1ccccc1CN1CCN(Cc2ccc3ccccc3c2)CC1	none
CCOc1ccc(NS(=O)(=O)c2ccc(NC(=S)NC(C)=O)cc2)cc1	RXFP1 antagonist -70
O=[N+]([O-])c1ccccc1CN1CCN(S(=O)(=O)Cc2ccccc2)CC1	none
Cc1ccccc1OCc1nnc(SCC(=O)Nc2ccc3c(c2)oc2ccccc23)n1C	pAkt inh -99.7%
COc1ccc(C(=O)Sc2ccc(Cl)cc2)cc1OC	pAkt inh -127%
O=C(N/N=C1\CCCCc2ccccc21)c1ccccn1	RXFP1 antagonist -64.8
O=C1CC(SC2=NCCS2)C(=O)N1c1ccc(Br)cc1 (stereo not drawn)	none
Cc1cccc(NC(=O)c2ccc(COc3ccc(Cl)cc3Cl)o2)n1	pAkt inh -128%
Cc1ccc(S(=O)(=O)N2CCN(C(=O)CSc3nc4ccccc4c(=O)[nH]3)CC2)cc1	RXFP1 ag inconclusive, pAkt inh -95%
COc1cccc(NC(=O)CCc2nc(-c3ccccc3F)no2)c1	KCNH2 3.1 inh inconclusive
Clc1ccc(CN(CC2CCCO2)C(c2cccs2)c2nnnn2C2CCCC2)cc1 (stereo not drawn)	none
CSc1nc2ccccc2n1CC(=O)Nc1cc(C(F)(F)F)ccc1N1CCOCC1	pAkt inh -119.8%
Cc1c(C(=O)OCc2ccccc2)[nH]c2c1C(=O)CC(c1ccc(C(C)(C)C)cc1)C2 (stereo not drawn)	none (no result: KCNH2 3.1 inh, pAkt inh, KCNH2 WT inh)
Cc1ccc(N2C(=O)C3CCC(C)(C2=O)C3(C)C)cc1 (stereo not drawn)	KCNH2 3.1 inh -77
CC(=O)N1CCC(=NNC(=O)c2cc3ccccc3cc2O)CC1	RXFP1 antagonist -93 (no result: pAkt inh)
Cc1cc(C)cc(C(=O)NCC(=O)OCc2cc([N+](=O)[O-])cc3c2OCOC3)c1	none
CC(=O)NC(Cc1ccccc1)C(=O)NC1CCN(C(=O)NCc2ccccc2)CC1 (stereo not drawn)	none
CCC(C)C(=O)Nc1ccc(OC)cc1OC (stereo not drawn)	none
O=C(Nc1cccc(S(=O)(=O)N2CCCC2)c1)c1cccc(S(=O)(=O)N2CCOCC2)c1	none
Cc1cccc(NC(=O)NNC(=O)c2cc3occc3[nH]2)c1C	KCNH2 3.1 inh -449
